Sampled rows, rich in hits. Any-hit rate of the full collection: about 19%.
DT40 TDP1 no CPT: qHTS for Inhibitors of human tyrosyl-DNA phosphodiesterase 1 (TDP1): qHTS in cells in absence of CPT; DT40 Tdp1-/- hTDP1 cells, no CPT, ATP luminescence, 48 h; Potency, µM (top dose mostly 46.2 µM), usual class: inhibitors; 15% of 420,000 active; AID 686978, 2013; also: nearly all actives have a fitted effect of over 55% in size
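No-CPT arm: Tdp1-/-;hTDP1 DT40 cells (400/well) plus compounds, incubated ≥48 hr at 37 °C. Readout CellTiter-Glo luminescence.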
ASM inhibitor: blocks human secretory acid sphingomyelinase | P17405 | placental ASM, HMU-PC fluorogenic substrate, 60 min | Potency, µM (highest dose often 57.5 µM), usual class: inhibitors | 0.006% of 340,000 active
Target sequence (P17405 47-631 limits assumed): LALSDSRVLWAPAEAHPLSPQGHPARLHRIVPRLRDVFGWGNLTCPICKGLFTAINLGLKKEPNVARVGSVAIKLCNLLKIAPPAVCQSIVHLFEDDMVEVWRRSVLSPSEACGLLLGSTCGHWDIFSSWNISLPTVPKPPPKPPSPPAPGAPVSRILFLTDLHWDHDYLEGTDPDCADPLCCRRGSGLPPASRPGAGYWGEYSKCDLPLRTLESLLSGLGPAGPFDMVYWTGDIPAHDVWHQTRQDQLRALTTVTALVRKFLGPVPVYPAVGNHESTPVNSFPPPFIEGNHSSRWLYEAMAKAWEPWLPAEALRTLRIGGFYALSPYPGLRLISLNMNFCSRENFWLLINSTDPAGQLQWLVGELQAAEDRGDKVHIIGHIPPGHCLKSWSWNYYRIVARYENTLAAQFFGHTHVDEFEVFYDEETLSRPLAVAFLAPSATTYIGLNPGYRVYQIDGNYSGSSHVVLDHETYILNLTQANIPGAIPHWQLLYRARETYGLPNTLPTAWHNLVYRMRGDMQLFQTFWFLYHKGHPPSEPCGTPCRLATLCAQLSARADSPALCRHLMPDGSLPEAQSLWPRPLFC
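Fluorogenic HMU-PC substrate (9 uM final) is turned over by placental ASM in 60 min at 37 C after a 10 min compound preincubation. Reaction ended by alkaline stop (pH 10), with fluorescence read at 386/447 nm.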
IL1B secr inh: inflammasome signaling inhibition, IL-1 beta readout | THP-1 LPS/ATP IL-1B secretion, AlphaLISA, 16 h; stronger effect = lower value | activity change, % at 57.5 µM | AID 743279 | 4.7% of 360,000 active; in the data active = activity change below about -50%; inconclusive = mostly about -30% to -49%
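Secreted IL-1B measured by AlphaLISA bead assay after 16 h compound exposure of THP-1 cells; compounds (final up to 57.5 uM) added 1 h before LPS (250 ng/mL) and ATP (1.25 mM) stimulation; lower signal means less secretion.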
DT40 TDP1 CPT: growth inhibition of DT40 Tdp1-/-;hTDP1 cells with camptothecin (screen for TDP1 inhibitors). AID 686979. 12% of 420,000 active. Potency, µM (highest dose often 46.2 µM), usual class: inhibitors. chicken DT40 Tdp1-/-;hTDP1 cells + 20 nM CPT, ATP luminescence, 48 h; also: nearly all actives have a fitted effect of over 55% in size
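Chicken DT40 Tdp1-/- cells stably complemented with human TDP1 were seeded at 400 cells/well in medium containing 20 nM camptothecin, exposed to pin-transferred compounds, and grown at 37 °C for at least 48 hr. Viability was read as ATP luminescence.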
HepG2 viability: counter-screen for TGF-b inhibitors: cytotoxicity in HepG2 cells; HepG2 CAGA-GFP viability, ATP luminescence, 18 h; Potency, µM (top dose mostly 46.1 µM), hits mostly cytotoxic; 0.76% of 410,000 active; AID 588856
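HepG2 CAGA-GFP cells (1000/well, DMEM with 1% FBS) received compound, then TGF-beta at 500 pg/mL final, and were incubated 18 hours at 37 degrees C. Viability was read by CellTiter-Glo luminescence. Media-only wells were set as complete cell-killing and DMSO as no toxicity.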
TGFb inhibitor: blocks TGF-b signaling; HepG2 CAGA-GFP TGF-b/SMAD3 reporter, GFP fluorescence, 18 h; TGF-beta stimulated, 500 pg/mL final; Potency, µM (top dose mostly 46.1 µM), actives largely listed as inhibitors; 1.2% of 410,000 active; AID 588855; also: nearly all actives have a fitted effect of over 65% in size
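Smad-responsive CAGA-GFP expression was quantified in HEPG2 cells exposed to compounds and 500 pg/mL final TGF-beta for 18 h at 37 degrees C; unstimulated wells defined full inhibition.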
A number is an active result; . = inactive; ? = inconclusive; / = not tested or not shown; [ ] = another dose, or the depositor's remark. Unless noted, calls follow the shape of the dose curve; as a rule, active = well fitted curve in the direction sought with a large enough effect; inconclusive = small, poorly fitted or top-dose-only effect, or another doubt; inactive = no such curve, though single readings can be large; an effect the other way counts as inactive or inconclusive.

SMILES	DT40 TDP1 no CPT	ASM inhibitor	IL1B secr inh	DT40 TDP1 CPT	HepG2 viability	TGFb inhibitor
CCn1c2c(c(=N)c3c1CCC3)CCCC2	9.2µM	.	.	?	.	.
CC(C(=O)N1CCc2ccccc21)N1CCN(Cc2ccc(Cl)cc2)CC1 (configuration not stated)	.	.	.	.	.	.
Cn1cc([N+](=O)[O-])c(C(=O)Nc2ccc(-c3nc4ccccc4o3)cc2)n1	.	.	-86	.	.	?
COc1cc(OC)cc(C(=O)Nc2cc3c(cc2N2CCCC2)n(C)c(=O)c(=O)n3C)c1	?	/	/	?	.	.
COc1ccccc1NS(=O)(=O)c1ccc2nc(CCl)[nH]c2c1	?	.	.	?	.	.
Cc1ccc(Cl)cc1N1CCN(C(=O)Cn2ncc3c([nH]c4ccccc43)c2=O)CC1	?	/	/	?	.	.
Cc1ncc2c(c1CNC(=O)c1ccc3c(c1)OCO3)CCN(C(=O)/C=C/c1ccccc1Cl)C2	.	/	/	.[9.04 µM]	/	/
CC(C)(C)NC(=O)CC1C[C@H](C(=O)N2CCCCC2)[C@@]2(CCc3ccccc3)c3[nH]c4ccccc4c3CCN2C1=O (some centres not stated)	.	.	.	.	.	.
COc1ccccc1CN(C)C(=O)COC(=O)c1c(C)noc1C	.	.	.	.	.	.
CC(=O)Nc1ccc(NC(=O)c2ccccc2Nc2ccccc2)cc1	?	.	.	?	.	.
O=C(Nc1ccc(S(=O)(=O)N2CCCC2)cc1)C1CCCN1C(=O)c1cccs1 (configuration not stated)	.	.	.	.	.	?
CCN(CC(=O)N1CCN(Cc2ccccc2)CC1)S(=O)(=O)c1ccc(C)cc1	?	.	.	?	.	.
C[C@]12CCC(=O)CC1CCC1C2CC[C@@]2(C)C1CC[C@@]21CCO1 (some centres not stated)	21µM	.	.	?	.	.
COc1ccc(OC)c(C(=O)c2ccc(C(=O)c3cc(OC)ccc3OC)cc2)c1	?	.	-75	?	.	.
COc1ccc(CCNC(=O)CCCc2ccccc2)cc1OC	.	.	.	.	.	.
COc1ccc(-c2nn(C)c(=O)c3ccccc23)cc1CNC(=O)c1ccco1	?	.	.	?	.	.
CC(=O)Nc1ccc2nc(-c3cccs3)[nH]c2c1	.	.	.	.	.	.
Cc1cccc(-n2ncc3c(N4CCN(c5ccccc5)CC4)ncnc32)c1	?	/	/	21µM	.	.
N#Cc1ccccc1OCC(=O)NNC(=O)CNC(=O)c1ccc(Br)o1	.	.	.	.	.	.
Cc1nc(N2CCNCC2)c2c3c(sc2n1)CCCC3	?	.	.	?	.	.
COC(C/C=C\[C@H](O)COCc1ccccc1)OC	.	.	.	.	.	.
CCc1nc2ccc(C(=O)NCCOc3ccc(OC)cc3)cn2c1N(CC)Cc1cccc(Br)c1	21µM	/	-69	18µM	.	?
Cc1c(C(=O)NCc2ccc(F)cc2)oc2ccc(S(=O)(=O)N3CCOCC3)cc12	14.6µM	.	.	?	.	.
COc1ccc(C(=O)Nc2nc3cc4c(cc3s2)OCCO4)c(OC)c1	?	.	?	?	.	.
O=C(c1ccc2c(c1)N(Cc1cccc(Cl)c1)C(=O)c1ccccc1S2(=O)=O)N1CCN(Cc2ccccc2)CC1	9.2µM	/	/	14.6µM	.	?
SMILES	DT40 TDP1 no CPT	ASM inhibitor	IL1B secr inh	DT40 TDP1 CPT	HepG2 viability	TGFb inhibitor
COc1ccccc1/C=C/c1nc(C#N)c(N2CCCCC2)o1	16µM	/	/	.	.	/
COc1ccccc1C(=O)NCC(=O)N(C)Cc1nc2ccccc2c(=O)[nH]1	.	/	.	.	.	.
COc1ccccc1N1CCN(CC(O)COCCOc2ccc(Br)cc2)CC1 (configuration not stated)	?	.	.	16.4µM	.	?
O=c1c(Cl)c(Cl)cnn1Cc1nnc(-c2ccccc2Br)o1	1.8µM	.	-96	4.1µM	.	16µM
CC1CCCN(CCCNC(=O)c2ccc3c(c2)N(Cc2cccc(Cl)c2)C(=O)c2ccccc2S3(=O)=O)C1 (configuration not stated)	5.8µM	/	/	6.51µM	.	?
Cc1cc(C)c(S(=O)(=O)N2CCCOC2CNC(=O)C(=O)NCCc2c[nH]c3ccccc23)c(C)c1 (configuration not stated)	15µM	.	.	?	.	?
Cc1ccc(NC(=O)c2ccc([N+](=O)[O-])o2)cc1S(=O)(=O)N1CCOCC1	4.6µM	.	-94	5.2µM	.	14µM
CCc1ccccc1NC(=O)Cn1c(=O)n(CCc2ccccc2)c(=O)c2sc3ccccc3c21	?	/	/	.	.	.
C[C@]12c3[nH]c4cc(-c5ccco5)ccc4c3CCN1C(=O)[C@@H](CC(=O)NCc1cccc(C(F)(F)F)c1)C[C@@H]2C(=O)N1CCOCC1	?	.	-52.8	?	.	?
Cc1nnc(NC(=O)c2ccc(S(=O)(=O)N3CC(C)OC(C)C3)cc2)o1 (configuration not stated)	.	.	.	.	.	.
CC(C)Oc1ccc(CNC(=O)C2CCN(C(=O)N3CCOc4ccc(Cl)cc43)CC2)cc1	6.5µM	/	/	6.5µM	.	?
CCOCCCNC(=O)c1ccc2c(c1)NC(=O)C(CS(=O)(=O)Cc1ccc(F)cc1Cl)N2 (configuration not stated)	.	/	/	.	.	.
O=C(NCCN1CCC(n2c(=O)[nH]c3ccccc32)CC1)c1ccc(F)cc1F	.	/	.	.	/	/
CC1CCCC(NC(=O)C2CCN(S(=O)(=O)N3CCCCC3)CC2)C1C (configuration not stated)	.	.	.	?	.	.
Cc1cccc(NC(=O)CCn2nc(C)c3c(C)n(-c4ccccc4)nc3c2=O)c1C	.	/	/	.	.	.
C=CCNC(=O)/C(C#N)=C/c1ccc(C)o1	.	.	?	.	.	.
O=C(c1ccc(Cl)cc1)N(c1ccccn1)C1CCCCC1	25.9µM	.	.	.	.	.
CCn1c2c(c(=O)n3ncc(C(=O)Nc4ccc(OC(F)(F)F)cc4)c13)CN(Cc1ccc(OC)cc1)CC2	23.1µM	/	/	?	.	?
CN(Cc1cccc2ncccc12)C(=O)c1cnn(-c2ncc3c(n2)-c2ccccc2CC3)c1C1CC1	16µM	/	/	?	/	/
Cc1ccc(-n2nnnc2C(Cl)c2nnnn2-c2ccc(C)cc2)cc1	8.2µM	.	-59	15µM	.	?
